# Values joined by “and” are separate entries in the source; they are usually repeats but may differ in a detail not shown here. Equal values may be shown once. Inconclusive results are not listed. Where a call stands in place of a potency, no number is given. Some compounds were tested as several samples or in several runs, with calls that do not always agree. Active and inactive are the calls of the source. Unless noted, the call rests on the fitted dose curve; in most records, active means well fitted curve in the direction sought with a large enough effect in the repeat runs; inconclusive means weak or mixed curves; inactive means no such curve, though single readings can be large; an effect the other way counts as inactive or inconclusive.
# What was measured:
# [1] = qHTS assay to identify small molecule antagonists of the thyroid receptor (TR) signaling pathway (AID 743065); further: series mostly up to about 70 µM; nearly all actives have a fitted effect of over 55% in size
# Outline: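 GH3.TRE-Luc rat pituitary cells carrying two TR response elements driving luciferase were plated for 4 h, given compound plus 1 nM T3 (final), and incubated 23.5 h at 37 C. ONE-Glo luminescence measured reporter inhibition; CellTiter-Fluor fluorescence tracked cytotoxicity.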
# [2] = system: thyroid hormone receptor (rat, GH3 cells); experiment: qHTS assay to identify small molecule agonists of the thyroid receptor (TR) signaling pathway (AID 743066; calls by dose curve)
# [3] = target: Estrogen receptor (Homo sapiens) (UniProt P03372); experiment: qHTS assay to identify small molecule antagonists of the estrogen receptor alpha (ER-alpha) signaling pathway (AID 743069; active means well fitted curve in the direction sought with a large enough effect in the signal ratio in the repeat runs, not every such curve was filed as active; the % refers to the signal ratio)
# Outline: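 Estradiol-stimulated ER-alpha-UAS-bla HEK293 cells, 18 hr compound exposure at 37C. LiveBLAzer B/G substrate, 2 hr RT, fluorescence read.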
# [4] = qHTS assay to identify small molecule antagonists of the estrogen receptor alpha (ER-alpha) signaling pathway - cell viability counter screen (AID 743074; calls by dose curve;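 further: HEK293 cells carrying ER-alpha-UAS-bla reporter stimulated with 17beta-estradiol; nearly all actives have a fitted effect of over 45% in size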)
# [5] = target: Estrogen receptor (Homo sapiens) (UniProt P03372); experiment: qHTS assay to identify small molecule agonists of the estrogen receptor alpha (ER-alpha) signaling pathway (AID 743075; calls by dose curve;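 further: HEK293 GripTite cells with ER-alpha and UAS-driven beta-lactamase reporter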)
# [6] = target: Estrogen receptor (Homo sapiens) (UniProt P03372); experiment: qHTS assay to identify small molecule agonists of the estrogen receptor alpha (ER-alpha) signaling pathway using the BG1 cell line (AID 743079); further: nearly all actives have a fitted effect of over 20% in size; further: potency means the concentration at half of the fitted maximal effect
# [7] = qHTS assay to identify small molecule antagonists of the estrogen receptor alpha (ER-alpha) signaling pathway using the BG1 cell line (AID 743080; calls by dose curve;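 further: BG1 cells stimulated with 17beta-estradiol alongside compound; series mostly up to about 70 µM; nearly all actives have a fitted effect of over 25% in size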)
# Outline: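 Seeding, 24 h rest, compound transfer from DMSO, 17beta-estradiol addition, 21.5 h incubation, CellTiter-Fluor (30 min, 37 C), then ONE-Glo (30 min, room temperature): this sequence was run on BG1-Luc-4E2 reporter cells.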
# [8] = qHTS assay to identify small molecule antagonists of the estrogen receptor alpha (ER-alpha) signaling pathway using the BG1 cell line - cell viability counter screen (AID 743081);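 further: compound given together with 17beta-estradiol as the ER stimulus; nearly all actives have a fitted effect of over 45% in size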; further: potency means the concentration at half of the fitted maximal effect
# [9] = target: Aromatase (Homo sapiens) (UniProt P11511); experiment: qHTS assay to identify aromatase inhibitors (AID 743083); further: series mostly up to about 70 µM; nearly all actives have a fitted effect of over 55% in size
# [10] = qHTS assay to identify aromatase inhibitors - cell viability counter screen (AID 743084);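 further: cells stimulated with testosterone during compound exposure; nearly all actives have a fitted effect of over 55% in size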; further: potency means the concentration at half of the fitted maximal effect
# [11] = qHTS assay to identify small molecule that activate the aryl hydrocarbon receptor (AhR) signaling pathway - cell viability counter screen (AID 743086); further: nearly all actives have a fitted effect of over 45% in size; further: potency means the concentration at half of the fitted maximal effect
# Outline: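 HepG2-AhR-luc (HG2L7.5c1) cells, 4000/well, were preincubated 5 h at 37C, exposed to compound in qHTS format for 24 hr at 37C, then given CellTiter-Fluor for 30 min; viability was read as fluorescence in the reporter wells.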
# [12] = target: Peroxisome proliferator-activated receptor gamma (Homo sapiens) (UniProt P37231); experiment: qHTS assay to identify small molecule agonists of the peroxisome proliferator-activated receptor gamma (PPARg) signaling pathway (AID 743094; active means well fitted activation curve with a large enough effect in the signal ratio in the repeat runs, not every such curve was filed as active; the % refers to the signal ratio)
# Outline: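 Quantitative HTS agonist mode: stable HEK293H line with UAS-beta-lactamase reporter under PPARg control, 17 h compound exposure at 37C, fluorescence after 1 h FRET substrate loading at room temperature.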
# [13] = target: Peroxisome proliferator-activated receptor gamma (Homo sapiens) (UniProt P37231); experiment: qHTS assay to identify small molecule antagonists of the peroxisome proliferator-activated receptor gamma (PPARg) signaling pathway (AID 743191; calls by dose curve; further: series mostly up to about 63 µM; nearly all actives have a fitted effect of over 30% in size)
# Outline: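 GeneBLAzer PPARg UAS-bla HEK293H cells carrying a UAS-driven beta-lactamase reporter were plated at 3000 cells/well, preincubated 5 h at 37C, then given compound for 17 h at 37C; LiveBLAzer B/G FRET substrate was read after 1 h at room temperature.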
# [14] = qHTS assay to identify small molecule antagonists of the peroxisome proliferator-activated receptor gamma (PPARg) signaling pathway - cell viability counter screen (AID 743194); further: nearly all actives have a fitted effect of over 55% in size
# Outline: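 PPARg-UAS-bla HEK293H cells were plated, rested 5 h at 37 C, then treated with compounds plus rosiglitazone (50 nM final) for 17 h at 37 C; viability was then read by CellTiter-Glo luminescence after 30 min at room temperature.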
# [15] = qHTS assay for small molecule agonists of the antioxidant response element (ARE) signaling pathway (AID 743202; active means well fitted activation curve with a large enough effect in the signal ratio in the repeat runs, not every such curve was filed as active; the % refers to the signal ratio; further: potency means the concentration at half of the fitted maximal effect)
# Outline: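 Compounds delivered in DMSO to ARE-bla HepG2 cells (2,000 cells/well, pre-incubated 5 h) and left 16 h at 37 C. LiveBLAzer B/G FRET substrate then added for 2 h at RT before fluorescence reading.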
# [16] = qHTS assay for small molecule agonists of the antioxidant response element (ARE) signaling pathway - cell viability counter screen (AID 743203; calls by dose curve; further: nearly all actives have a fitted effect of over 55% in size)
# Outline: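 Seeded at 2,000 cells/well, ARE-bla HepG2 cells were incubated 5 hrs before compound addition. After 16 hrs of treatment at 37C with 5% CO2, CellTiter-Glo reagent was added and luminescence read 30 min later.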
# [17] = qHTS assay for small molecule activators of the heat shock response signaling pathway - cell viability counter screen (AID 743209); further: nearly all actives have a fitted effect of over 50% in size
# Outline: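 First, HSE-bla HeLa cells were seeded at 1500 cells/well and kept overnight at 37 C. Next, compounds were pinned in and incubated 5 h. After the FRET substrate step, CellTiter-Glo was added and luminescence read 30 min later.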
# [18] = qHTS assay for small molecule activators of the heat shock response signaling pathway (AID 743210; active means well fitted activation curve with a large enough effect in the signal ratio in the repeat runs, with a control signal flat, not every such curve was filed as active; the % refers to the signal ratio;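 further: HeLa cells with beta-lactamase reporter driven by heat shock elements; series mostly up to about 63 µM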)
# Outline: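 Reporter gene assay: HeLa cells stably bearing an HSE-bla construct, compound treatment 5 h at 37 C, LiveBLAzer substrate 2.5 h at RT, fluorescence intensity.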
# [19] = qHTS assay to identify small molecule agonists of the peroxisome proliferator-activated receptor delta (PPARd) signaling pathway - cell viability counter screen (AID 743211); further: nearly all actives have a fitted effect of over 55% in size
# Outline: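 Viability was measured as CellTiter-Glo luminescence (30 min, room temperature) in the same wells as the beta-lactamase readout. GeneBLAzer PPARd UAS-bla HEK293H cells received compound after 5 h plating and were incubated 17 h at 37 C.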
# [20] = target: Aryl hydrocarbon receptor (Homo sapiens) (UniProt P35869); experiment: qHTS assay to identify small molecule that activate the aryl hydrocarbon receptor (AhR) signaling pathway (AID 743085); further: nearly all actives have a fitted effect of over 15% in size; further: potency means the concentration at half of the fitted maximal effect;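 on activation: HG2L7.5c1 human HepG2 liver cells with stably integrated DRE-driven firefly reporter; series mostly up to about 70 µM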
# Outline: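 Luminescence (ONE-Glo) from a dioxin-responsive-element luciferase reporter in HG2L7.5c1 HepG2 cells after 24 hr compound exposure at 37C; viability measured by CellTiter-Fluor fluorescence beforehand.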
# Estrogen receptor (Homo sapiens), sequence (P03372 whole entry, looked up): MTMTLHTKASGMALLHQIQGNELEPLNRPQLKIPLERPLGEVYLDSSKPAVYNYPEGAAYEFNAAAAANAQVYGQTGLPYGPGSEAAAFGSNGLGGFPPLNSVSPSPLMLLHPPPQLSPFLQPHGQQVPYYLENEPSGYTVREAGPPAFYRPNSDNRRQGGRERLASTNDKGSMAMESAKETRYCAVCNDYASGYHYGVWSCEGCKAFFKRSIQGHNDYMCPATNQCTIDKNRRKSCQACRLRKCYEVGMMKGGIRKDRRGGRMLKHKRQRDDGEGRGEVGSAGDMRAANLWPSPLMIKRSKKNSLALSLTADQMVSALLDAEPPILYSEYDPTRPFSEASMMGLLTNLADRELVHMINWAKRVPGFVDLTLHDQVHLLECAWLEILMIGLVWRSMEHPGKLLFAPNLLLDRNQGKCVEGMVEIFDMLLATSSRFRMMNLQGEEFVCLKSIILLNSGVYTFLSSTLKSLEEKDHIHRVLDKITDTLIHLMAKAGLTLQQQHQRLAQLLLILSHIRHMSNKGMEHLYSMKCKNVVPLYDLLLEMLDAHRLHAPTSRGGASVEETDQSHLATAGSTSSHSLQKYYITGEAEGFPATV
# Aryl hydrocarbon receptor (Homo sapiens), sequence (P35869 whole entry, looked up): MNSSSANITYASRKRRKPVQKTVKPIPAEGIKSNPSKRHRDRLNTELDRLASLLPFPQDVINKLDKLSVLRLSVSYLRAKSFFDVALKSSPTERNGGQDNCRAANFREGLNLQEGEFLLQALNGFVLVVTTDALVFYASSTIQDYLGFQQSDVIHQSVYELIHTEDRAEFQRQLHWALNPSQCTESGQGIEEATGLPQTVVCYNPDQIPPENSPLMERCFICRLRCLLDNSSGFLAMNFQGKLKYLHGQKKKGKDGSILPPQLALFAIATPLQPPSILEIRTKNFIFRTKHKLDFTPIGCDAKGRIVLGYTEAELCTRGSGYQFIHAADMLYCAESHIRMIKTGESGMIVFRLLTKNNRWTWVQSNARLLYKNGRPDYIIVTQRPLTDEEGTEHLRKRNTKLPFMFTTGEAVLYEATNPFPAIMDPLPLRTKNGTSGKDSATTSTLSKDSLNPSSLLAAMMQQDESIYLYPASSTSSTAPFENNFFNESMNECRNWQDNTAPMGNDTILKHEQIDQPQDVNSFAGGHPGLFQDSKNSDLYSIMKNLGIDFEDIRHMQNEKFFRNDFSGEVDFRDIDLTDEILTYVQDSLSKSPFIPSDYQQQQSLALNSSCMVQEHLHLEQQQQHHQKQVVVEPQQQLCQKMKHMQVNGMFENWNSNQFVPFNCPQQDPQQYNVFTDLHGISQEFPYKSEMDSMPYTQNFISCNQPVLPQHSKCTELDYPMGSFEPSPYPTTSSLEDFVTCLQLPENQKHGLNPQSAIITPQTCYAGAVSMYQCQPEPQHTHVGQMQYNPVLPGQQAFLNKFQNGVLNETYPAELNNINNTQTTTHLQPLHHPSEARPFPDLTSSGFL
# Peroxisome proliferator-activated receptor gamma (Homo sapiens), sequence (P37231 whole entry, looked up): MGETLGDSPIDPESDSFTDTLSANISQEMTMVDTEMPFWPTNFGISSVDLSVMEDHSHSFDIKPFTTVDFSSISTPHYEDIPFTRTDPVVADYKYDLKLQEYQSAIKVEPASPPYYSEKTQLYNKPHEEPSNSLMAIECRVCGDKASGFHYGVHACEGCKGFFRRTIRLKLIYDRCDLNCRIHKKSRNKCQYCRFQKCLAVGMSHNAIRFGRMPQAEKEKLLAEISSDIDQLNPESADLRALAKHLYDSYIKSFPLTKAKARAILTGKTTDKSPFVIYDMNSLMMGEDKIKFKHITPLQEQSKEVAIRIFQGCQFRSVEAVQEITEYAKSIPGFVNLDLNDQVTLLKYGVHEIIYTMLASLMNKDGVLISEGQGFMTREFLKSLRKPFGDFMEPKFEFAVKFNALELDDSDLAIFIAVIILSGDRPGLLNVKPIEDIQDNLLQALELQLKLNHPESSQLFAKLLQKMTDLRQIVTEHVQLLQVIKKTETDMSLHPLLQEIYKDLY
# Aromatase (Homo sapiens), sequence (P11511 whole entry, looked up): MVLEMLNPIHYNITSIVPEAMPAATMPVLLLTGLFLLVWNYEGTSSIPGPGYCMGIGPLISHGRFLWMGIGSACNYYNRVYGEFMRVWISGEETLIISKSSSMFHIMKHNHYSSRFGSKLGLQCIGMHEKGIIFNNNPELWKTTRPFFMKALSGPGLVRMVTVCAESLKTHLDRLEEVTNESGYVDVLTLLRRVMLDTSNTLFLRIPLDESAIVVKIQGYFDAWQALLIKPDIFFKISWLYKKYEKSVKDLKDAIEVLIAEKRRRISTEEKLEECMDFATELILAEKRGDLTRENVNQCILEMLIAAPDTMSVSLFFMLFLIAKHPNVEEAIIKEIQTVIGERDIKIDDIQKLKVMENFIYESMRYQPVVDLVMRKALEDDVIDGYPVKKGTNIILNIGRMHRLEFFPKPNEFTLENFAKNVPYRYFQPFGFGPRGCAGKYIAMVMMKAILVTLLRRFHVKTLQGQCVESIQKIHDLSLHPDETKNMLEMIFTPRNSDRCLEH
Structure (SMILES),Potency [1],outcome [2],Potency [3],outcome [4],Potency [5],Potency [6],outcome [7],Potency [8],Potency [9],Potency [10],Potency [11],outcome [12],outcome [13],outcome [14],Potency [15],Potency [16],outcome [17],outcome [18],outcome [19],Potency [20]
CC(=O)CCC=C(C)C,inactive,inactive,inactive,inactive,inactive,inactive,inactive,inactive,inactive,inactive,inactive,inactive,inactive,inactive,inactive,inactive,inactive,inactive,inactive,
CCCCCCCCCCO,inactive,inactive,inactive,inactive,inactive,inactive,inactive,inactive,inactive,inactive,inactive,inactive,inactive,inactive,inactive,inactive,inactive,,inactive,inactive
Cc1ccc(S(=O)(=O)N=C=O)cc1,inactive,inactive,inactive,inactive,inactive,inactive,inactive,inactive,inactive,inactive,inactive,inactive,inactive,inactive,inactive,inactive,inactive,inactive,inactive,
CC(=O)CC(C)(C)O,inactive,inactive,inactive,inactive,inactive,inactive,inactive,inactive,inactive,inactive,inactive,inactive,inactive,inactive,inactive,inactive,inactive,inactive,inactive,
CC(=O)OCCOC(C)=O,inactive,inactive,inactive,inactive,inactive,inactive,inactive,inactive,inactive,inactive,inactive,inactive,inactive,inactive,inactive,inactive,inactive,inactive,inactive,inactive
CCNc1cccc(C)c1,inactive,inactive,inactive,inactive,inactive,inactive,inactive,inactive,inactive,inactive,inactive,inactive,inactive,,inactive,inactive,inactive,inactive,inactive,inactive
O=S(=O)(O)c1ccc(N=Nc2c(O)ccc3cc(S(=O)(=O)O)ccc23)cc1,inactive,inactive,inactive,inactive,inactive,inactive,inactive,27.4 µM (active) and 27.3 µM (active),inactive,15.4 µM (active) and 19.3 µM (active),13.7 µM (active) and 8.63 µM (active),,,inactive,inactive,inactive,inactive,inactive,inactive,inactive
CN(C)c1ccc(O)c2c1C[C@H]1C[C@H]3[C@H](N(C)C)C(=O)C(C(N)=O)=C(O)[C@@]3(O)C(=O)C1=C2O,inactive,inactive,inactive,inactive,inactive,inactive,inactive,inactive,inactive,inactive,inactive,,,inactive,inactive,inactive,inactive,inactive,inactive,inactive and 7.7 µM (active)
O=C(OCC1CCC2OC2C1)C1CCC2OC2C1 (configuration not stated),inactive,inactive,inactive,inactive,inactive,inactive,inactive,inactive,inactive,inactive,inactive,inactive,inactive,inactive,inactive,inactive,inactive,,inactive,inactive
CC(C)CC(C)O (configuration not stated),inactive,inactive,inactive,inactive,inactive,inactive,inactive,inactive,inactive,inactive,inactive,inactive,inactive,inactive,inactive and 30.6 µM (active),inactive,inactive,inactive,inactive,inactive
CC(=O)Oc1ccc(C)cc1,inactive,inactive,inactive,inactive,inactive,inactive,inactive,inactive,inactive,inactive,inactive,inactive,inactive,inactive,inactive,inactive,inactive,,inactive,inactive
CCOCC(=O)O,inactive,inactive,inactive,inactive,inactive,inactive,inactive,inactive,inactive,inactive,inactive,inactive,inactive,inactive,inactive,inactive,inactive,inactive,inactive,
Nc1nc(N)nc(-c2ccccc2)n1,inactive,inactive,inactive,inactive,inactive,inactive and 34.4 µM (active),inactive,inactive,inactive,inactive,inactive,inactive,inactive,inactive,inactive,inactive,inactive,inactive,inactive,
CCCCCCC=O,inactive,inactive,inactive,inactive,inactive,inactive,inactive,inactive,inactive,inactive,inactive,inactive,inactive,inactive,inactive,inactive,inactive,inactive,inactive,inactive
CC(C)c1cccc(C(C)C)c1,inactive,inactive,inactive,inactive,inactive,inactive,inactive,inactive,inactive,inactive,inactive,inactive,inactive,inactive,inactive,inactive,inactive,inactive,inactive,inactive

# Source: PubChem BioAssay (Tox21)
